Screening data as filed in PubChem BioAssay.
Compounds with a hit are over-represented: about 4.1% of the library has one in this group of screens.
hgDAF-12 ag: activates the H. glycines DAF-12 receptor ligand-binding domain. 370,000 tested, 1.8% active. activation, % at 6.8 µM. AID 687014. HEK293 GAL4-hgDAF12 UAS-luciferase reporter, agonist luminescence; normalized to butyrate control;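 active means activation above a cutoff set at the mean of all screened compounds plus 3 SD, cut at about 10% in these data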;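 further: 0% = DMSO wells and 100% = sodium butyrate wells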
DAX1 inh-1: DAX1 (NR0B1) inhibition, primary screen; HEK293T StAR-luciferase reporter, SF-1/DAX-1 repression relief; inhibition, % at 6.8 µM; 370,000 tested, 1.1% active;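 active means inhibition above the mean over all tested compounds plus 3 SD, cut at about 3.6% in these data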;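 further: 0% = DAX-1 cells with DMSO and 100% = cells lacking DAX-1 with DMSO; higher inhibition means more luminescence from relief of DAX-1 repression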
DAX1 inh-2: NR0B1 (DAX1) inhibition; HEK293 Gal4-DAX1 luciferase reporter, luminescence; inhibition, % at 6.75 µM; 340,000 tested, 0.99% active;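 active means inhibition above the mean over all tested compounds plus 3 SD, cut at about 4.2% in these data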;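 further: 0% = DAX1-transfected cells with DMSO and 100% = empty-vector control cells with DMSO; inhibition shows as a rise in luminescence from relieved DAX1 repression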
Target sequence (P51843 207-470 limits assumed): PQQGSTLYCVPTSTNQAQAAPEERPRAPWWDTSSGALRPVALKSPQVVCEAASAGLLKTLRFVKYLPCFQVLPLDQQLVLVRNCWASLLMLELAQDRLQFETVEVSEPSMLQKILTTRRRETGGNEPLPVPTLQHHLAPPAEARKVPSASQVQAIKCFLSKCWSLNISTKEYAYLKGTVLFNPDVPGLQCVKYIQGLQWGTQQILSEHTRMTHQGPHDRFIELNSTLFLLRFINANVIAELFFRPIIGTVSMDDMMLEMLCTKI
PolyA inhibitor: blocks polyadenylation in yeast reporter cells | S. cerevisiae SKY197-pL101 polyadenylation reporter, beta-gal luminescence; efflux-impaired pdr1/pdr3 knockout yeast; score 100 = 6 SD above DMSO | activity score, % at 12 µM | 300,000 tested, 0.02% active;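 active means lowest replicate activity score at least 50, where 100 means six control SD above control mean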;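 further: yeast exposed to compound for 9 h at 30 °C; higher score means more reporter readthrough which indicates perturbed polyadenylation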
hcDAF12 agonist: H. contortus DAF-12 activation, primary screen; activation, % at 6.8 µM; HEK293 hcDAF-12 lit1-tk-luc reporter, luminescence; 0% DMSO, 100% Δ7-dafachronic acid; 370,000 tested, 1.4% active;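 active means activation above the mean of all tested compounds plus 3 SD, cut at about 5.5% in these data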;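 further: 100% = response to 3 µM Δ7-dafachronic acid high control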
ssDAF12 agonist: S. stercoralis DAF-12 activation, primary screen; activation, % at 6.8 µM; HEK293 ssDAF-12/GRIP1 lit1-tk-luc reporter, luminescence; % of 3 µM dafachronic acid response; 370,000 tested, 1% active; AID 652126;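 active means activation above the mean over all tested compounds plus 3 SD, cut at about 0.9% in these data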;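 further: 0% = DMSO-only wells and 100% = 3 µM delta7-dafachronic acid wells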
The depositor's hits bear a star; nt = no result shown.

SMILES	hgDAF-12 ag	DAX1 inh-1	DAX1 inh-2	PolyA inhibitor	hcDAF12 agonist	ssDAF12 agonist
COC(=O)c1ccc(COc2cc(O)c3c(c2)OC(C)(C)CC3=O)cc1	1.3	0.5	0.5	-2.7	-1.1	-1.0
CCOC(=O)[C@]12CCCC=C1N(CCCOC)C(=O)[C@@H]2CC(=O)NCc1cccc2ccccc12	-1.9	-0.4	nt	nt	-2.3	-0.8
COc1ccc(CCC(=O)Nc2ncc(C)s2)cc1	4.1	0.1	1.0	-12.3	1.3	2.2*
O=C(Nc1sc2c(c1C(=O)O)CCCC2)c1ccc(F)cc1	-1.4	-0.5	-0.8	-7.4	-0.3	-0.7
Cc1cccc(NC(=O)c2ccc(CN3CCc4ccccc4C3)cc2)c1C	-0.8	-1.2	-0.3	-11.4	-2.7	-1.9
O=[N+]([O-])c1ccc2nc(C(O)C(O)c3nc4ccc([N+](=O)[O-])cc4[nH]3)[nH]c2c1 (stereo not drawn)	4.5	-0.2	1.9	7.4	1.6	1.0*
CN(C)CCCNC(=O)CC1C[C@H](C(=O)N2CCOCC2)[C@@]2(CCC3CCCC3)c3[nH]c4ccccc4c3CCN2C1=O (stereo partly drawn)	1.7	3.7*	4.3*	nt	0.2	-0.4
CN1CC(O)([C@H](Cc2ccccc2)NC(=O)OC(C)(C)C)OCC1C(=O)NCc1cccc2ccccc12 (stereo partly drawn)	2.7	nt	nt	nt	-2.0	-1.8
Cn1c(-c2ccccc2)cnc1SCC(=O)N1CCCc2ccccc21	-2.3	-0.8	-0.5	11.6	-2.0	-1.6
COCCCNC(=O)C[C@H]1C[C@@]2(C(=O)OC)C(=C[C@H](C(C)C)O[C@@H]2C2CC2)N(Cc2cccc3ccccc23)C1=O	-1.2	-0.6	nt	nt	-1.4	-1.6
Nc1cc(=O)[nH]c(SCCSc2ccccc2)n1	-0.7	0.4	-0.5	0.3	-3.5	-1.0
Cc1occc1-c1nnc(SCC(=O)Nc2ccccn2)o1	5.8	3.7*	0.6	1.2	1.6	-1.3
CCCCOCCCNC(=O)C[C@H]1C[C@@]2(C(=O)OC)C(=C[C@H](C(C)C)O[C@@H]2C2CC2)N(Cc2ccco2)C1=O	2.1	-0.3	nt	nt	-3.0	-1.8
CCOCCCNC(=O)CCC(=O)NNc1nc2ccccc2c2nc(C)nn12	-2.3	0.0	-0.3	2.8	0.1	-1.2
O=S(=O)(NCc1ccc(Cl)c(Cl)c1)c1cc(Cl)ccc1N1CC[C@@H](O)C1	-0.9	0.1	nt	nt	-1.5	-1.6
O=C(Nc1ccc2ccccc2c1)OC1CCS(=O)(=O)C1 (stereo not drawn)	6.5	2.7	nt	nt	3.8	2.1*
CCN(CC)c1ccc(/C=N/NC(=O)OC(C)(C)C)cc1	5.1	1.6	4.9*	-0.5	2.6	0.6
COC(=O)c1ccc(-c2nc3cc(N)ccc3o2)cc1	-5.1	-0.9	-2.6	12.3	-3.4	-2.3
Cc1cnc(C(=O)NCCc2ccc(Cl)cc2)cn1	6.5	4.0*	-0.1	-5.1	0.9	-0.6
Cc1c2ccccc2nc2c(F)c(N(C)C)c(F)c(F)c12	1.6	0.2	-0.9	7.1	5.8*	-0.2
Cn1cnnc1SCC(=O)c1c[nH]c2ccccc12	4.3	1.0	1.4	15.8	5.5	0.8
COc1ccc(NC(=S)c2ccccc2)cc1	8.4	2.0	1.3	-18.1	1.1	-0.7
CNc1nc(CC(C)=O)ns1	-0.8	-0.1	0.4	-3.2	-0.4	-1.1
CN(C)c1ccc(-c2nc3cc(N)ccc3o2)cc1	10.9*	0.9	-4.9	1.7	5.8*	0.7
CCCCCN1CCCCC(NC(=O)c2ccccc2OC)C1=O (stereo not drawn)	0.8	-1.2	nt	nt	-2.0	-1.2
CC(=O)Nc1ccc(-c2nc3cc(Cl)ccc3o2)cc1	10.8*	3.2	5.5*	10.4	5.5	0.5
O=C(C1=NN[C@@H]2C(=O)N(c3cccc(C(F)(F)F)c3)C(=O)[C@H]12)c1cnccn1	0.1	0.3	7.3*	12.8	0.4	-0.8
Cc1ccc(S(=O)(=O)Nc2nc3ccccc3nc2NCc2ccco2)cc1	6.2	2.6	1.5	-3.7	5.5	1.4*
Cc1ccc(NC(=O)CCCCCNS(=O)(=O)c2ccc(C)cc2)cc1	-1.0	0.7	0.9	-12.6	1.6	1.1*
O=C(Nc1cccc(S(=O)(=O)N2CCCCCC2)c1)c1ccc2ccccc2n1	5.4	2.3	0.8	8.5	6.4*	0.0
